Assay outcomes deposited in PubChem by Broad Institute.
IDE exosite FP: exo-site inhibitors of human IDE, primary screen, biochemical, fluorescence anisotropy, probe displacement. AID 1259349, 2017. purified IDE, FL-6b probe fluorescence polarization; active compounds read low. z-score at 20 µM. Insulin-degrading enzyme (Homo sapiens), P14735. actives 6.3% (n = 17,000);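 active = z-score of -3 or lower, meaning strong loss of probe binding signal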;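 note: His-tagged human IDE residues 42-1019 made in E. coli with 30 nM FL-6b probe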
Target sequence (P14735 42-1019 limits assumed): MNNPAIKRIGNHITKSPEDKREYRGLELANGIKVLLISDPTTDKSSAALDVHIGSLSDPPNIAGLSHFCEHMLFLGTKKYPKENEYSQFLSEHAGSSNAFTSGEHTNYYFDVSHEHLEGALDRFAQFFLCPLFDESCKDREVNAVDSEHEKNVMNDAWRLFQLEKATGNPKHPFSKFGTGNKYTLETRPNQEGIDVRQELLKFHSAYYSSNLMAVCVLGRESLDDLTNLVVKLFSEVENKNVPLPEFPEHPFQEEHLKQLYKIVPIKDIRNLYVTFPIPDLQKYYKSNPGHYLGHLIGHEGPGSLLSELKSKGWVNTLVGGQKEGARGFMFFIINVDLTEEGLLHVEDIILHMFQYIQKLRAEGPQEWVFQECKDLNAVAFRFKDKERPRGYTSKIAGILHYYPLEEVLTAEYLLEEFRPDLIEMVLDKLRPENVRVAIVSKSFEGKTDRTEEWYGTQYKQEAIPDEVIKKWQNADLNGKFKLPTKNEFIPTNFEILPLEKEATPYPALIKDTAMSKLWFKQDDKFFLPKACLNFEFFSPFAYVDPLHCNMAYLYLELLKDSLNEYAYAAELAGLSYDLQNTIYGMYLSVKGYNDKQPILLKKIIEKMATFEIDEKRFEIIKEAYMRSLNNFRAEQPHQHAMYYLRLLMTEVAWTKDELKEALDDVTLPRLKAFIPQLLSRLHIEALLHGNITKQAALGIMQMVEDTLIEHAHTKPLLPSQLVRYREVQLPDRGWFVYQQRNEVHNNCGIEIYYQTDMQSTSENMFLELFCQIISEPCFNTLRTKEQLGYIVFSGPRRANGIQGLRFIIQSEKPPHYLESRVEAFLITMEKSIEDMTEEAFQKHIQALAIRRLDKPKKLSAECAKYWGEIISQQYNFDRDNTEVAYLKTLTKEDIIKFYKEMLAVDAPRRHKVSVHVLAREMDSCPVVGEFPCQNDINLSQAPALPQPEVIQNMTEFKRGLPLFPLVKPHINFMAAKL
Active calls of the source: *; ! = not active in a repeat. The sample as a whole holds a higher share of hits than the screen did.

SMILES	IDE exosite FP
OC[C@@H]1[C@H](c2ccc(-c3ccc(F)cc3)cc2)[C@@H]2CN(CCC(F)(F)F)CCCCN12	0.33
O=C(c1ccc(F)cc1)N1CCCCN2[C@H](CO)[C@H](c3ccc(/C=C/c4ccccc4)cc3)[C@H]2C1	-1.6
CCN(C[C@H]1N[C@H](CO)[C@@H]1c1ccc(-c2cccc(F)c2)cc1)C(=O)COC	-0.19
O=C(NC[C@@H]1[C@H](c2ccccc2)[C@H](CO)N1C(=O)C1CCC1)NC1CCCC1	-0.77
O=C(C[C@@H]1C[C@@H]2c3cc(NC(=O)NC4CCCC4)ccc3O[C@@H]2[C@H](CO)O1)NCc1ccccc1F	-0.15
COc1ccc(NC(=O)N2CC(=O)N3[C@@H](CO)[C@@H](c4ccc(-c5ccc(C)cc5)cc4)[C@@H]3C2)cc1	0.082
O=C(C1CCC1)N1CCCCN2[C@@H](CO)[C@@H](c3ccc(-c4ccncc4)cc3)[C@@H]2C1	0.014
Cc1cccc(S(=O)(=O)N2CCCCN3[C@H](CO)[C@@H](c4ccc(-c5cccnc5)cc4)[C@@H]3C2)c1	-3.7*
CCC(=O)N1CC(=O)N2[C@H](CO)[C@@H](c3ccc(-c4ccc(C#N)cc4)cc3)[C@@H]2C1	-0.89
COc1cccc(CN2[C@@H]3CNC[C@H]2C3c2ccc(/C=C/c3ccccc3)cc2)c1 (some centres not stated)	-0.84
O=C(CN1CCOCC1)N1CC2(C1)[C@H](c1ccccc1)[C@H](CO)N2Cc1cccc(F)c1	1
O=C(c1cccnc1)N1CCCCN2[C@@H](CO)[C@H](c3ccc(C#Cc4ccccn4)cc3)[C@@H]2C1	-7.7*
COc1cccc(-c2ccc(C3[C@H]4CNC[C@@H]3N4C(=O)Nc3cc(F)ccc3F)cc2)c1 (some centres not stated)	3.7
O=C(Cc1cccnc1)N1CC(=O)N2[C@H](C1)[C@H](c1ccc(-c3cccc(F)c3)cc1)[C@@H]2CO	-1.9
COc1ccc(C#Cc2ccc([C@H]3[C@H]4CN(C(=O)C5CCOCC5)CC(=O)N4[C@H]3CO)cc2)cc1	-0.065
COc1ccc(S(=O)(=O)Nc2ccc3c(c2)C(=O)N([C@@H](C)CO)C[C@H](C)[C@H](CN(C)Cc2ccc(C(F)(F)F)cc2)OCCCC[C@H](C)O3)cc1	0.61
Cc1noc(C)c1C(=O)N(C)C[C@H]1OCc2ccccc2-c2ccccc2C(=O)N([C@@H](C)CO)C[C@H]1C	0.34
C[C@@H]1CCCCO[C@H](CN(C)C(=O)c2ccncc2)[C@H](C)CN([C@H](C)CO)C(=O)c2cc(NC(=O)CCC(F)(F)F)ccc2O1	0.19
N#C[C@@H]1[C@H](c2ccccc2C2=CCCC2)[C@H](CO)N1C(=O)Cc1ccncc1	0.41
O=C(c1ccncc1)N1CC(=O)N2[C@@H](CO)[C@@H](c3ccc(-c4ccccc4)cc3)[C@@H]2C1	3.3
COc1ccccc1-c1ccc([C@@H]2[C@@H](CO)N3CCCCN(C(=O)c4cccnc4)C[C@@H]23)cc1	-1.8
Cc1cccc(-c2ccc([C@@H]3[C@@H](CO)N4C(=O)CN(C(=O)Cc5ccccn5)C[C@H]34)cc2)c1	-5.7*
Cc1ccccc1-c1ccc(C2[C@H]3CNC[C@@H]2N3S(=O)(=O)Cc2ccccc2)cc1 (some centres not stated)	-7.3*
O=C(c1ccccc1)N1CC(=O)N2[C@H](CO)[C@@H](c3ccc(C#Cc4ccccc4)cc3)[C@@H]2C1	-0.2
CCC(=O)N1CC(=O)N2[C@H](CO)[C@@H](c3ccc(-c4cccnc4)cc3)[C@@H]2C1	-1.4
SMILES	IDE exosite FP
O=C(c1cnccn1)N1CC(=O)N2[C@H](C1)[C@H](c1ccc(-c3ccc(F)cc3)cc1)[C@@H]2CO	5.7
COc1ccc2c3c(n(C)c2c1)[C@@H](CO)N(C(=O)c1ccccn1)CC31CN(C(=O)Cc2ccccc2)C1	-0.0084
C[C@H](NC(=O)C[C@@H]1C=C[C@H](NC(=O)c2cccnc2)[C@@H](CO)O1)c1ccccc1	1.2
COc1cccc(-c2ccc([C@@H]3[C@@H](CO)N4CCCCN(S(=O)(=O)c5cn(C)cn5)C[C@@H]34)cc2)c1	-14*
CCC(=O)N1CC(=O)N2[C@H](C1)[C@@H](c1ccc(C#Cc3cccnc3)cc1)[C@@H]2CO	-1
COc1ccc2c3c([nH]c2c1)[C@@H](CO)N(C(=O)Nc1ccc(F)cc1)CC31CCN(C(=O)Cc2ccncc2)CC1	-0.84
CN(C)CC#Cc1ccc([C@H]2[C@H]3CN(C(=O)C4CCC4)CCCCN3[C@H]2CO)cc1	2.3
CO[C@H]1CN(C)C(=O)c2ccc(NS(=O)(=O)c3c(C)noc3C)cc2OC[C@@H](C)NC[C@@H]1C	-0.22
Cc1ccccc1-c1ccc(C2[C@@H]3CN(C(=O)NC4CCCCC4)C[C@H]2N3)cc1 (some centres not stated)	-8.2*!
COc1ccc2c3c(n(C)c2c1)[C@H](CO)N(S(C)(=O)=O)CC31CN(CC2CCOCC2)C1	0.058
O=C(C[C@@H]1CC[C@H]2[C@@H](COC[C@H](O)CN2C(=O)c2ccc(F)cc2)O1)N1CCCCC1	1.6
CC(C)[C@@H]1CCc2cnnn2COC[C@H](Cc2ccccc2)NC1=O	-0.78
COc1ccc(-c2ccc([C@H]3[C@@H](CO)N4C(=O)CN(Cc5ccc(C)cc5)C[C@@H]34)cc2)cc1	4.7
O=C1[C@H](Cc2ccc(F)cc2)CCn2cc(nn2)COC[C@H]2CCCN12	0.2
CCS(=O)(=O)N1CCCCN2[C@H](CO)[C@H](c3ccc(C#CC(C)(C)O)cc3)[C@H]2C1	2.8
COc1ccc(NC(=O)N2CCCCN3[C@H](C2)[C@H](c2ccc(-c4ccccc4C)cc2)[C@@H]3CO)cc1	4.2
CN1C(=O)c2cc(NC(=O)C3CCOCC3)ccc2OC[C@@H]2O[C@H](CC(=O)NCC3CCCCC3)CC[C@@H]21	0.62
COc1ccccc1C#Cc1ccc([C@@H]2[C@H]3CN(S(C)(=O)=O)CCCCN3[C@H]2CO)cc1	-12*
COc1ccccc1-c1ccccc1[C@H]1[C@H](C#N)N(C(=O)C2CC2)[C@H]1CO	3.4
Cc1ccccc1-c1ccc([C@H]2[C@H](CO)N3C(=O)CN(C(=O)c4ccc(F)cc4)C[C@@H]23)cc1	-16*
N#C[C@@H]1N[C@H](CO)[C@H]1c1ccc(-c2ccccc2F)cc1	2.8
CCN(C[C@H]1N[C@H](CO)[C@@H]1c1ccc(-c2cccc(C#N)c2)cc1)C(C)=O	4.3
Cn1cnc(S(=O)(=O)N2CCCCN3[C@@H](CO)[C@@H](c4ccc(-c5ccccc5F)cc4)[C@@H]3C2)c1	-5.6*
CCC(=O)N1CCCCN2[C@H](CO)[C@H](c3ccc(/C=C/c4ccccc4)cc3)[C@@H]2C1	-7.3*
OC[C@@H]1[C@H](c2ccc(C#Cc3ccccc3F)cc2)[C@H]2CN(Cc3cncnc3)CCCCN12	-9.7*
SMILES	IDE exosite FP
Cc1ccccc1-c1ccc([C@@H]2[C@@H](CO)N3C(=O)CN(C(=O)c4ccc(F)cc4)C[C@H]23)cc1	-0.12
CCCC#Cc1ccc([C@@H]2[C@@H](CO)N3C(=O)CN(C(=O)c4ccccn4)C[C@@H]23)cc1	-0.34
COc1ccc(-c2ccc([C@H]3[C@@H](C#N)N(C(=O)C4CC4)[C@@H]3CO)cc2)cc1	0.4
OC[C@@H]1[C@H](c2ccc(-c3ccccc3F)cc2)[C@H]2CN(Cc3cncnc3)CCCCN12	-1.7
COc1ccc(C#Cc2ccc([C@@H]3[C@@H](CO)N4CCCCN(Cc5ccncc5)C[C@H]34)cc2)cc1	-0.63
C/C=C/c1ccc([C@H]2[C@@H](CO)N(S(C)(=O)=O)[C@H]2CNC(C)C)cc1	1
